Measured values taken from PubChem BioAssay.
Calls of active or inactive are those of the source.

Test: E. coli DRC41 culture turbidity changes, primary screen, E. coli filamentation inducer project, strain DRC41, OD650, 48 h (AID 1152);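 also: E. coli MC1000 strain DRC41 lacking acrAB efflux pump and sulA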
Conditions: E. coli DRC41 (acrAB sulA), higher = more signal, called active from +8 up or from −8 down

z-score, inactive:
CC(C)C(=C=CC[C@H](O)c1ccccc1OCCO)C[C@H](O)COCc1ccccc1 -0.188
CC(C)NC(=O)[C@@]1(c2ccc([N+](=O)[O-])cc2)CC(=O)N(CC23CC4CC(CC(C4)C2)C3)[C@@H]1c1ccc(CO)cc1 -0.323
CC(C)=C1C(=O)C(c2ccccc2)=C2CN3C(=O)N(CCc4ccccc4)C(=O)[C@]3(C)[C@H]21 -2.52
[N-]=[N+]=Nc1ccccc1[C@H]1OC(c2ccc(OCCCO)cc2)=N[C@@]1(Cc1ccccc1)C(=O)NCC(O)CO (stereo partly specified) 0.348
COCCCNC(=O)[C@@]1(CCS(=O)(=O)c2ccccc2)COC(c2ccc(OCCCO)cc2)=N1 1.08
CC(C)(C)N1CC=CC23O[C@@H]4C=CCOC(=O)[C@@H]4[C@H]2C(=O)N(CCO)[C@@H]3C1=O (stereo partly specified) -0.476
CN(C)CCCCNC(=O)[C@H]1C[C@H]2C(=O)NCC(=O)N2[C@H]1c1ccc(O)cc1 0.327
CC(C)C(O)C1C=CC2C(=O)NC(=O)C2N1Nc1ccccn1 (stereo unspecified) -0.668
O=C1C2C=CC(C(O)c3ccc([N+](=O)[O-])cc3)N(Nc3ccccc3F)C2C(=O)N1c1ccccc1 (stereo unspecified) -1.36
CN(C)CCCC[C@@H]1NC(=O)[C@@H]2C[C@H](C(=O)NCCCCCN)[C@H](c3cccc(OCCO)c3)N2C1=O 2.96
CC1CC/C=C\[C@H]2OC34C=CCN(Cc5ccccc5)C(=O)[C@H]3N(CCCCCCO)C(=O)[C@@H]4C2C(=O)O1 (stereo partly specified) 0.528
C=CCC(OC(C)=O)[C@@H]1[C@@H](N(Cc2cccc3ccccc23)C(=O)c2ccc(-c3ccccc3)cc2)c2cc(OCCCO)ccc2N1C(=O)Cc1ccc2ccccc2c1 (stereo partly specified) -0.662
CC(C)NC(=O)[C@@]1(C)c2ccccc2C(=O)N(Cc2ccccc2)[C@H]1c1ccc(CO)cc1 1.31
COC(=O)[C@@]1(Cc2ccccc2)[C@H]2c3cc(C(=O)N4CCCC4)n(Cc4ccc(OC)c(OC)c4)c3C[C@H]2CN1C(=O)c1ccccc1 -1.08
O=C1C[C@@](C(=O)NCc2ccccc2)(c2ccc([N+](=O)[O-])cc2)[C@@H](c2ccc(CO)cc2)N1C1CCCCC1 1.09
[N-]=[N+]=Nc1ccccc1[C@@H]1OC(c2ccc(OCCCO)cc2)=N[C@]1(CCS(=O)(=O)c1ccccc1)C(=O)NCC(O)CO (stereo partly specified) 0.401
CCOC(=O)C[C@H]1[C@H](OC(=O)c2ccccc2-c2ccccc2)[C@@H](NC(=O)c2ccc3ccccc3c2)c2cc(OCCCO)ccc2N1C(=O)Cc1ccc(OC)cc1 -0.878
CCOC(=O)C[C@H]1[C@H](OC(=O)Cc2ccc3c(c2)OCO3)[C@@H](NC(=O)Cc2ccc(OC)cc2)c2cc(OCCCO)ccc2N1C(=O)Cc1ccc(OC)cc1 1.91
Cc1ccc(C(C)CC(O)C2C=CC3C(=O)N(C)C(=O)C3N2Nc2ccccc2)o1 (stereo unspecified) -2.23
Cc1ccc(S[C@]2(C(=O)NCC(F)(F)F)CC(=O)N(Cc3ccccc3C(F)(F)F)[C@@H]2c2ccc(CO)cc2)cc1 -0.262
COC(=O)[C@]1(Cc2ccccc2)N=C(c2ccc(OCCCO)cc2)O[C@@H]1c1ccccc1CN=[N+]=[N-] -1.03
COC(=O)C(CC#Cc1ccc2c(c1)[C@]1(C(=O)N2)[C@H](c2ccc(OCCO)cc2)N2[C@H](c3ccccc3)[C@H](c3ccccc3)OC(=O)[C@H]2[C@@H]1C(=O)N1CCCCCCC1)C(=O)OC -0.598
C[C@]1(C(=O)O)c2ccccc2C(=O)N(Cc2cc(F)cc(C(F)(F)F)c2)[C@H]1c1ccc(CO)cc1 -0.169
O=C(NC1CC1)[C@@H]1c2ccccc2C(=O)N(CC23CC4CC(CC(C4)C2)C3)[C@H]1c1ccc(CO)cc1 0.268
COC(=O)[C@@]1(Cc2ccc(OC)cc2)[C@H]2c3cc(C(=O)N4CCCC4)n(CCn4cc([N+](=O)[O-])nc4C)c3C[C@H]2CN1C(=O)c1ccccc1 -2.21
CC1CC/C=C\[C@H]2OC34C=CCN(c5ccc6ccccc6c5)C(=O)[C@H]3N(C(C)CO)C(=O)[C@@H]4C2C(=O)O1 (stereo partly specified) -0.114
O=C1C[C@]2(c3ccc([N+](=O)[O-])cc3)C(=O)N(C3CC3)c3cc(CO)ccc3[C@H]2N1C1CCCCC1 -0.348
CCN(CC)c1ccc(N2CC=CC34O[C@@H]5C=CCCOC(=O)C5[C@H]3C(=O)N(C(C)CO)[C@@H]4C2=O)cc1 (stereo partly specified) -0.627
COC(=O)[C@@]1(Cc2ccccc2)[C@H]2c3cc(C(=O)N(C)C)n(CCO)c3C[C@H]2CN1C(=O)c1ccccc1 -1.65
COc1cc(CO)cc(I)c1O[C@H]1C=C(C(=O)NCCO)C[C@@H](NC2CCCCCC2)[C@@H]1O 0.818
O=C1C2C=CC(C(O)c3cccs3)N(Nc3ccc([N+](=O)[O-])cc3)C2C(=O)N1c1ccccc1 (stereo unspecified) -0.46
CCOC(=O)C[C@H]1[C@H](OC(=O)c2ccccc2-c2ccccc2)[C@@H](NC(=O)C2CCCCC2)c2cc(OCCCO)ccc2N1C(=O)c1ccc2ccccc2n1 -0.899
COC(=O)[C@@]1(Cc2ccc(F)cc2)[C@H]2c3cc(C(=O)N4CCCC4)n(Cc4ccccn4)c3C[C@H]2CN1C(=O)c1ccccc1 -1.9
C=C(CCCC)/C(=C/C[C@H](OC(=O)c1ccncc1)c1ccccc1OCCO)c1cc(C(=O)OC)ccc1OC 0.0839
O=C(NCc1ccccc1)[C@@H]1c2ccccc2C(=O)N(Cc2cc(C(F)(F)F)cc(C(F)(F)F)c2)[C@H]1c1ccc(CO)cc1 -0.0343
COc1ccc([Si](C)(C)[C@H]2[C@H](CCO)O[C@@]3(C(=O)N(Cc4ccc(NC(=O)[C@H](C)O)cc4)c4ccccc43)[C@@H]2C)cc1 0.0546
